High-throughput results as filed in PubChem.
HepG2 tox = HepG2 cytotoxicity, counter-screen for TGF-b inhibitors; HepG2 CAGA-GFP viability, ATP luminescence, 18 h; actives 0.76% (n = 410,000); Potency, µM (doses to about 46.1 µM), for inactives: at the top dose activity change, negative = cytotoxicity, usual class: cytotoxic; AID 588856
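CellTiter-Glo luminescence gave cytotoxicity after 18 hours at 37 degrees C. The cells were HepG2 CAGA-GFP in 1% FBS DMEM, stimulated with 500 pg/mL TGF-beta after compound addition. %Activity was normalised to no-cell wells (complete cell-killing) and DMSO (no toxicity), and curves were fitted and classified.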
TGFb inhibitor = blocks TGF-b signaling | Potency, µM (doses to about 46.1 µM), for inactives: top-dose activity, negative = inhibition, usual class: inhibitors | AID 588855 | actives 1.2% (n = 410,000) | HepG2 CAGA-GFP TGF-b/SMAD3 reporter, GFP fluorescence, 18 h; TGF-beta stimulated, 500 pg/mL final; note: % is set by controls: 0 for no effect and ±100 for the full control effect; nearly all actives have a fitted effect of over 65% in size
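HEPG2 CAGA-GFP reporter cells (1000/well, DMEM with 1% FBS) received compounds, then recombinant TGF-beta at 500 pg/mL final for 18 hours at 37 degrees C. Per-cell GFP summed per well was normalised to unstimulated and stimulated DMSO controls before curve fitting.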
ATXN viability = reduces viability in counter-screen for ATXN expression inhibitors. S2 cells (HEK-293 line with an ATXN2-luciferase reporter) viability, CellTiter-Fluor protease fluorescence, 24 h. Potency, µM (series often up to 56.7 µM), most hits filed as cytotoxic. actives 0.49% (n = 400,000). AID 651635; note: nearly all actives have a fitted effect of over 40% in size
ATXN2 expr inh = reduces ATXN2 reporter expression in HEK-293 cells | AID 1745845 | Potency, µM (doses to about 57 µM), for the others: at the top dose activity change, negative = inhibition, most hits filed as inhibitors | actives 0.72% (n = 360,000) | HEK-293 ATXN2-luciferase reporter, luminescence, 24 h; note: % is set by controls: 0 for no effect and ±100 for the full control effect; nearly all actives have a fitted effect of over 55% in size
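ATXN2-luciferase reporter cells (luciferase flanked by upstream and downstream ATXN2 gene portions) were treated 24 h at 37 °C with compounds at up to 57 uM. SteadyGlo luminescence gave expression; GF-AFC fluorescence gave viability.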
RORgamma inh = blocks mouse ROR gamma transcriptional activity | actives 5.4% (n = 310,000) | Potency, µM (titrated, usually from 53.6 µM), for inactives: top-dose activity change, negative = inhibition, most hits filed as inhibitors | P51450 | Drosophila S2 Gal4-RORgamma UAS-luciferase reporter, 20 h; note: % is set by controls: 0 for no effect and ±100 for the full control effect; nearly all actives have a fitted effect of over 60% in size
Target sequence (P51450 whole entry, looked up, the tested form may be a part): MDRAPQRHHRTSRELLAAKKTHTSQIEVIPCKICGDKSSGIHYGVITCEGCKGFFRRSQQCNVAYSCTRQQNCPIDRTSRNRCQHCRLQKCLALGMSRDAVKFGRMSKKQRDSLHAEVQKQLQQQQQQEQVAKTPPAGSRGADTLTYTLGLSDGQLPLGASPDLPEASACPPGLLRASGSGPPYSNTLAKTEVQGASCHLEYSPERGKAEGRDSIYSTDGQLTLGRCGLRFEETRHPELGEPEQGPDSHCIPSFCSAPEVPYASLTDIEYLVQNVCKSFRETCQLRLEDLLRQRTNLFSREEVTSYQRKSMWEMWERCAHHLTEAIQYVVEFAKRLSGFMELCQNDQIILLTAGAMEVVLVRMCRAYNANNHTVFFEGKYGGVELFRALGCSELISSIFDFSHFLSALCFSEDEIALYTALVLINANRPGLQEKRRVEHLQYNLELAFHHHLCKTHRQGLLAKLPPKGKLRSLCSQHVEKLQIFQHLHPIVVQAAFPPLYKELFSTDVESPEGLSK
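Stably transfected Drosophila Schneider cells are the test system, with ROR gamma fused to Gal4 and luciferase under UAS control; luminescence is read after 20 hr of 700 uM copper sulfate induction at ambient temperature.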
VP16 counter = counter-screen for ROR gamma inhibitors: Gal4-VP16 reporter. AID 2546. actives 3.5% (n = 310,000). Drosophila S2 Gal4-VP16 UAS-luciferase, luminescence, 20 h. Potency, µM (highest dose often 53.6 µM), without a hit: at the highest dose activity, negative = inhibition, usual class: inhibitors;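 note: Gal4-VP16 expression switched on by copper sulfate through the metallothionein promoter; % is set by controls: 0 for no effect and ±100 for the full control effect; nearly all actives have a fitted effect of over 50% in size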
* = called active by the depositor; i = inactive; u = inconclusive; x = no result shown; [ ] = dose if it differs, or a comment. Sampled rows, rich in hits. Any-hit rate of the full collection: about 6.1%. Calls come from the whole dose curve; as a rule, active = well fitted curve in the direction sought with a large enough effect; inconclusive = small, poorly fitted or top-dose-only effect, or another doubt; inactive = no such curve, though single readings can be large; an effect the other way counts as inactive or inconclusive. Potency is the fitted concentration of half-maximal effect.

SMILES	HepG2 tox	TGFb inhibitor	ATXN viability	ATXN2 expr inh	RORgamma inh	VP16 counter
CCS(=O)(=O)c1ccc(N=Nc2ccc(O)c3ncccc23)c(OC)c1	-1%	u	x	u	7.1µM*	16µM*
CC1CCN(c2ccccc2NC(=O)c2ccc([N+](=O)[O-])o2)CC1	5%	17%	i	2%	-1%	0%
Cc1cc(C)cc(C(=O)C[n+]2cccc(Br)c2)c1	-29%	0%	x	x	x	x
COc1ccc(OC)c(C(C[N+](=O)[O-])c2c(C)cc3ccccn23)c1 (stereo not given)	-21%	-4%	u	u	u	u
Clc1cccc(/C=N/Nc2nc(Cl)nc3ccccc23)c1	-55%	0%	i	91%	2µM*	-2%
Cc1ccsc1/C=N/Nc1nc2ccccc2[nH]1	-34%	u	i	u	1.4µM*	1.4µM*
CCOC(=O)Cn1cc(C#N)c2ccccc21	7%	u	i	2%	23%	3%
CCN(CC)c1ccc2nc3ccc(N)cc3[n+](-c3ccccc3)c2c1	-45%	u	16µM*	13µM*	x	x
C/C(=N\NC(=O)Cc1ccc(Cl)cc1)c1ccccc1O	-39%	u	u	u	0.28µM*	0.32µM*
O=C(/C=C/c1ccco1)NC(=S)Nc1ccccc1	-1%	u	i	x	7.1µM*	3.2µM*
C=CCN(CC=C)C(=S)Nc1cc(Cl)ccc1OC	-8%	5%	i	1%[11.3 µM]	u	-14%
COc1ccc(C(=O)NCCSc2c[nH]c3ccccc23)cc1OC	-21%	-23%	i	-20%	x	x
C=CCn1c(CSCc2ccccc2)nnc1SCC(=O)N1CCN(c2ccccc2)CC1	6%	-10%	i	-8%	28µM*	u
CC(C)CN(CCNC(=O)c1cn(C)c2ccc(S(=O)(=O)N3CCCCCC3)cc2c1=O)CC(C)C	7%	-2%	i	-4%	x	x
CC(C)(C)c1ccc(S(=O)(=O)N2CCCCC2C(=O)NCc2ccccn2)cc1 (stereo not given)	-27%	-19%	i	-13%	u	2.5µM*
CN(C)c1nc(-c2ccoc2)nc2ccccc12	x	x	x	x	18%	-3%
COc1cc(O)c(C(CC(=O)N2CCCC(C)C2)c2ccc(N(C)C)cc2)c(OC)c1 (stereo not given)	-33%	-4%	i	0%	2µM*	-9%
Clc1ccc2nccnc2c1	14µM*	u	x	x	x	x
COc1ccccc1CNC(=O)CCNS(=O)(=O)c1ccc2c(c1)CCCC(=O)N2	-24%	-5%	i	10%	x	x
OC[C@H](O)[C@H](O)[C@@H](O)[C@@H](O)[C@@H]1SC(c2ccccc2)=NN1c1ccccc1	-36%	-11%	u	-25%	8.9µM*	-25%
CCC1(C2CCN(Cc3ccoc3)CC2)NC(=O)N(CC2COc3ccccc3O2)C1=O (stereo not given)	x	x	i	x	x	x
Brc1ccc(-c2csc(NNC3=NCCCCC3)n2)cc1	-22%	-17%	u	-23%	7.1µM*	14µM*
CCc1ccc(OCCn2c(C3CC(=O)N(Cc4ccc(F)cc4)C3)nc3ccccc32)cc1 (stereo not given)	-111%	u	x	u	x	x
O=C(Nc1ccc2c(c1)OCCO2)c1cccc(C(=O)Nc2ccc3c(c2)OCCO3)c1	-10%	-5%	i	-9%	-13%	11%
Cc1cccc(C(=O)NNC(=O)/C=C/C(=O)O)c1	-14%	-24%	i	x	14µM*	-10%
SMILES	HepG2 tox	TGFb inhibitor	ATXN viability	ATXN2 expr inh	RORgamma inh	VP16 counter
CC1CC(C)CN(C(C(=O)NC2CCCCC2)c2ccnc3ccccc23)C1 (stereo not given)	-16%	u	u	-24%	x	x
C=C1C(O)[C@@H]2O[C@]3(CC[C@H](/C=C/C(C)[C@@H]4CC(C)=CC5(O[C@H](C[C@@](C)(O)CO)CCC5O)O4)O3)CC[C@H]2O[C@@H]1C(O)CC(C)[C@H]1OC2(CCCCO2)CCC1C (stereo not given in full)	-16%	7.9µM*	u	-24%	x	x
Cc1cnc(C(=O)NCc2c(C)ncc3c2CCN(C(=O)/C=C/c2cccs2)C3)cn1	x	x	i	x	x	x
O=C(/C=C\c1ccccc1)Oc1cccc2cccnc12	-1%	u	u	x	1.4µM*	3.2µM*
COC(=O)c1ccc2nc(-c3ccco3)c(Cc3ccccc3)n2c1	-35%	11µM*	i	12%	x	x
CCc1ccccc1N1C(=O)N(Cc2ccc(C#N)cc2)c2ccccc2S1(=O)=O	-7%	-11%	i	-26%	x	x
Cc1cccc(C)c1Nc1nc2ccccc2o1	-7%	-11%	u	-24%	16µM*	u
CCCc1ccc(Oc2cn[nH]c2-c2ccc(O)cc2O)cc1	-60%	u	i	-6%	16µM*	-27%
CCCN(CCC)CCCNC(=O)c1cc2c(=O)n(CC)c3ccccc3c2s1	-71%	7%	x	-3%	-21%	4%
COc1cccc(OCC(=O)NCCS(=O)(=O)N2CCN(c3ccccc3F)CC2)c1	-45%	-19%	x	x	x	x
CC(=O)N1CCc2c(sc3c2c(=O)n(Cc2ccccc2)c(=O)n3Cc2ccccc2Cl)C1	-18%	-18%	i	7%	x	x
CCC(=O)c1cn(CC(=O)Nc2cccc(C)c2C)c2ccccc12	0%	3%	i	-2%	-6%[1.91 µM]	16%
CCOC(=O)c1ccc(N2C(=O)c3n[nH]c(-c4ccco4)c3C2c2ccc(OC)cc2OC)cc1 (stereo not given)	-46%	16µM*	u	u	x	x
COc1ccc(C(=O)Nc2nc3ccccc3s2)c(OC)c1	18µM*	12%	i	0.79µM*	x	x
COc1ccc(NS(=O)(=O)c2cc(NC(=O)c3ccc(C)o3)ccc2N2CCCCC2)cc1	-17%	-4%	u	-15%	6.3µM*	4.5µM*
COc1ccc(OC)c(S(=O)(=O)NCC(c2cccs2)S(=O)(=O)c2ccc(F)cc2)c1 (stereo not given)	-26%	u	x	x	x	x
COc1cccc2sc3ccc(C#CC4(N)CCCCC4)cc3c(=O)c12	-98%	u	u	-31%	-36%	2%
CC(=O)N1CCCC(c2cc(C(=O)Nc3ccccc3)no2)C1 (stereo not given)	-27%	4%	i	u	x	x
